26 molecules from PubChem BioAssay (EPA / NIEHS) can be followed below.

Active and inactive are the calls of the source. How the source made its calls: active means hit-call score of the fitted dose curve at least 0.9, where 1 is the maximum; inconclusive means response in the unintended direction; inactive means score below 0.9.

In the assay the target is Peroxisome proliferator-activated receptor gamma (Homo sapiens) (UniProt P37231). The assay is described as follows: OT_PPARg_PPARgSRC1_1440: Odyssey Thera (OT) 24-hour Protein-Complementation Assay for Peroxisome Proliferator-activated Receptor Gamma/ SRC-1 Co-activator (AID 2283388). The essentials: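 HEK293T transiently transfected with PPARg/SRC-1 split-Venus YFP fusions 48 h before dosing, then treated 24 h at 37C. Fixed cells imaged; nuclear/cytoplasmic 488 nm fluorescence ratio, gain of signal versus DMSO.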
Sequence of Peroxisome proliferator-activated receptor gamma (Homo sapiens) (P37231 whole entry, looked up, the tested form may be a part): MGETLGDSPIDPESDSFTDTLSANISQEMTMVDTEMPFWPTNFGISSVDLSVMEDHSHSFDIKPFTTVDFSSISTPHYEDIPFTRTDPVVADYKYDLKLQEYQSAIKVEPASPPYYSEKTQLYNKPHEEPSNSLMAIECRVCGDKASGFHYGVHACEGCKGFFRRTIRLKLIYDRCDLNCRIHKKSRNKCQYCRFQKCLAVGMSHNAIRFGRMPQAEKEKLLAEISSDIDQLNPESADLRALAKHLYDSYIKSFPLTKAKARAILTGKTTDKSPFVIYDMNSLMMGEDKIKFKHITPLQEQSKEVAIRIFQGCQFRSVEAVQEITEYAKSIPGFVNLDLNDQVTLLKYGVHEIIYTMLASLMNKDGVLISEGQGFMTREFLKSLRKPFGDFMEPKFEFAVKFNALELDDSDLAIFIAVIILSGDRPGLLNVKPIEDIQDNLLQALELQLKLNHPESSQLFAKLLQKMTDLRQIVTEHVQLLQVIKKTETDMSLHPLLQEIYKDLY

As to `CCCCOC(=O)CCCCCCCC(=O)OCCCC`, the molecule was classed as inactive. As for `COc1ccccc1N=Nc1c(S(=O)(=O)O)cc2cc(S(=O)(=O)O)cc(NC(C)=O)c2c1O`, the entry is “inactive”; as for `O=CCc1ccccc1`, “inactive”; as for `Cc1cc(S(=O)(=O)O)ccc1N=Nc1c(O)ccc2ccccc12`, “inactive”. As for `O=C(Nc1ccc2c(O)c(N=Nc3ccc(N=Nc4ccc(S(=O)(=O)O)cc4)cc3)c(S(=O)(=O)O)cc2c1)c1ccccc1`, the entry is “inactive”. Consider `Cc1ccc(S(N)(=O)=O)cc1`, for which the result was inactive.

Turning to `C=CC(C)(O)CCC=C(C)C` (stereo unspecified), the molecule was classed as inactive.

Take `CCC(=O)O[C@@H]1C[C@H]2CC[C@]1(C)C2(C)C`: the molecule was classed as inactive.

On to `C=Cc1ccc(C)cc1`, for which the result was inactive. Consider `CC(C)CCOC(=O)c1ccccc1`, for which the call was inactive. As to `C[Si](C)(C)O[Si](C)(C)C`, the result was inactive. As for `CSCCC=O`, the entry is “inactive”; as for `C=C[Si]1(C)O[Si](C)(C=C)O[Si](C)(C=C)O[Si](C)(C=C)O1` (stereo unspecified), “inactive”. Take `Nc1ccc2cc(S(=O)(=O)O)cc(O)c2c1N=Nc1ccccc1C(F)(F)F`: the result was inactive. The entry for `CCCCC(CC)COC(C)=O` (stereo unspecified) is “inactive”. As for `CCCOCCO`, the entry is “inactive”. The entry for `CCCCCCC(C)(C)S` is “inactive”; for `C1=CC2C3C=CC(C3)C2C1` (stereo unspecified) it is “inactive”; for `CC(=O)O[C@@H]1CC2CCC1(C)C2(C)C` (stereo partly specified) it is “inactive”. Take `CCCCCC(=O)CC`: the call was inactive.

As for `CC(=O)O[C@H]1C[C@@H]2CC[C@@]1(C)C2(C)C`, the outcome was inactive. `CCCCCCCCc1ccc(S(=O)(=O)O)cc1`: the outcome was inactive.

As for `CC(C)CCCCCCc1ccc(OCCOCCO)cc1`, the molecule was classed as inactive. Regarding `CCCCCCCCCCCCN1CCCCCC1=O`, the call was inactive. As for `CN(C)c1cccc(O)c1`, the entry is “inactive”; as for `CCCCCC(C=O)=Cc1ccccc1`, “inactive”.
